Where “and” joins values, the source holds several entries; their conditions need not be identical. Identical values can stand only once. Inconclusive results are not listed. Entries that show only a call come without a potency. A structure can be active in one record and inactive in another. Calls of active or inactive are those of the source. Unless noted, the call rests on the fitted dose curve.
Key:
[1] = Nuclear factor erythroid 2-related factor 2/antioxidant responsive element (Nrf2/ARE) small molecule agonists: qHTS cell viability counter screen in human keratinocytes (AID 1919968; active means well fitted curve in the direction sought with a large enough effect in the repeat runs; an effect the other way counts as inactive or inconclusive; further: nearly all actives have a fitted effect of over 55% in size)
In short: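 HaCaT ARE reporter line, 1,500 cells/well; 5 h settle, 37 C/5% CO2; cpd in DMSO pinned; 23 h exposure; CellTiter-Fluor, 1 h; fluorescence.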

[2] = Nuclear factor erythroid 2-related factor 2/antioxidant responsive element (Nrf2/ARE) small molecule agonists: luciferase reporter gene qHTS assay in human keratinocytes (AID 1919969); further: nearly all actives have a fitted effect of over 35% in size; further: potency means the concentration at half of the fitted maximal effect
[3] = target: Gonadotropin-releasing hormone receptor (Homo sapiens) (UniProt P30968); test: Human gonadotropin-releasing hormone receptor (GnRHR) small molecule agonists, calcium flux assay in GnRHR-HEK293 cells (AID 1920063); further: nearly all actives have a fitted effect of over 35% in size
Sequence of Gonadotropin-releasing hormone receptor (Homo sapiens) (P30968 whole entry, looked up): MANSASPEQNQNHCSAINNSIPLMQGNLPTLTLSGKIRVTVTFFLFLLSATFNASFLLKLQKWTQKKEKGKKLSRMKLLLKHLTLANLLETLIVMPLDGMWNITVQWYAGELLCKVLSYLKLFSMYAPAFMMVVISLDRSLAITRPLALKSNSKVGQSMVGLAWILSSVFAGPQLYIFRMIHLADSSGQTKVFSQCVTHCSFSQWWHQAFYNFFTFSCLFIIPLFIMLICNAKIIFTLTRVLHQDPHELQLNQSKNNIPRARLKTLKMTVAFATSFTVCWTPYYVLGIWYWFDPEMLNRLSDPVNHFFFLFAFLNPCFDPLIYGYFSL
In short: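 GnRHR-HEK293, 1500 cells/well, 18 h 37 C/5% CO2; Ca dye 1 h 37 C; cpd pinned (DMSO), agonist mode; kinetic FL 480/540, 3 min, 1 s reads; 15 conc, n=3.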

[4] = target: KiSS-1 receptor (Homo sapiens) (UniProt Q969F8); test: Human kisspeptin (KISS1R) small molecule agonists, calcium flux assay in KISS1R-HEK293 cells (AID 1920064; active means well fitted curve in the direction sought with a large enough effect in the repeat runs; an effect the other way counts as inactive or inconclusive)
Sequence of KiSS-1 receptor (Homo sapiens) (Q969F8 whole entry, looked up): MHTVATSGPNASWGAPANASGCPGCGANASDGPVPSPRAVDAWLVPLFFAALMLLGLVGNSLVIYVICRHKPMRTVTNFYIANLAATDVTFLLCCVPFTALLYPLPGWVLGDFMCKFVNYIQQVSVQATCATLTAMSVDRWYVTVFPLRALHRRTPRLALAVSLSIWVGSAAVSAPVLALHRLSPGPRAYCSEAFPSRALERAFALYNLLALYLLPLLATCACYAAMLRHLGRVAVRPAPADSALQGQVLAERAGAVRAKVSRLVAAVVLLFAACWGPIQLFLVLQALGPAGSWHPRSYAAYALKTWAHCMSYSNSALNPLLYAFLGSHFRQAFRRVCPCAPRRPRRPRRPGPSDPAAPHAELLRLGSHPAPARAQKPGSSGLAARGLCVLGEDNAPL
In short: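 Stable human KISS1R HEK293 line; 18 h plating, 37 C/5% CO2; calcium dye 1 h 37 C; compound pin transfer; kinetic fluorescence Ex/Em 480/540, 3 min.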

[5] = G protein-coupled receptor (GPCR) small molecule agonists, calcium flux assay: HEK293 wild type cell line counter screen (AID 1920065)
In short: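 Kinetic fluorescence at Ex/Em 480/540, recorded every second over 3 min, served as the read-out after compound addition. Each compound was tested at 15 concentrations in triplicate on cells pre-loaded with calcium dye for 1 h.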

[6] = p53 small molecule agonists, cell-based qHTS assay with human liver microsomes (AID 1963577);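 further: p53 response element beta-lactamase reporter cells with liver microsomes plus NADPH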
In short: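 With metabolic activation: human liver microsomes (0.5 mg/mL final) plus NADPH (0.5 mg/mL final) added alongside compounds to p53RE-bla cells; 16 h 37 C exposure; beta-lactamase read by LiveBLAzer fluorescence.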

[7] = p53 small molecule agonists, cell-based qHTS assay with rat liver microsomes (AID 1963578)
In short: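 Metabolic activation by rat liver microsomes and NADPH, each 0.5 mg/mL final, added right after compounds to p53RE-bla reporter cells (4,000/well, plated 5 h earlier). 16 h at 37 C, then LiveBLAzer substrate for 2 h at room temperature in the dark; fluorescence read-out.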

[8] = p53 small molecule agonists, cell-based qHTS assay with human liver microsomes: qHTS cell viability counter screen (AID 1963579); further: nearly all actives have a fitted effect of over 45% in size
In short: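 Metabolic activation used human liver microsomes and NADPH, both 0.5 mg/mL final, over 16 hours at 37 C on p53RE-bla cells (4,000/well). Cytotoxicity measured by CellTiter-Glo luminescence, 30 min at room temperature.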

[9] = p53 small molecule agonists, cell-based qHTS assay with rat liver microsomes: qHTS cell viability counter screen (AID 1963580); further: nearly all actives have a fitted effect of over 45% in size
In short: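 p53RE-bla HCT-116 cells (4,000/well) rested 5 h at 37 C, then given Tox21 compounds in DMSO with rat liver microsomes (0.5 mg/mL final) plus NADPH (0.5 mg/mL final) for 16 h at 37 C. Viability read by CellTiter-Glo luminescence after 30 min at room temperature.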

[10] = p53 small molecule agonists, cell-based qHTS assay: qHTS cell viability counter screen (AID 1963581); further: nearly all actives have a fitted effect of over 45% in size
In short: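 HCT-116 p53RE-bla cells, 4,000/well, plated 5 h before compound pin transfer; 16 h at 37 C; bla substrate 2 h RT; then CellTiter-Glo, 30 min RT, luminescence.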

[11] = p53 small molecule agonists, cell-based qHTS assay (AID 1963582; active means well fitted activation curve with a large enough effect in the signal ratio in the repeat runs, not every such curve was filed as active; the % refers to the signal ratio)
In short: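 Reporter line: p53RE-bla. Pre-incubation 5 h, 37 C, 5% CO2; compound (DMSO, pin tool) 16 h, 37 C; B/G FRET substrate 2 h RT; fluorescence intensity read.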

[12] = target: 5-hydroxytryptamine receptor 2A (Homo sapiens) (UniProt P28223); test: 5-hydroxytryptamine receptor 2A (HTR2A) small molecule antagonists, cell-based qHTS assay (AID 1963586); further: nearly all actives have a fitted effect of over 45% in size
Sequence of 5-hydroxytryptamine receptor 2A (Homo sapiens) (P28223 whole entry, looked up): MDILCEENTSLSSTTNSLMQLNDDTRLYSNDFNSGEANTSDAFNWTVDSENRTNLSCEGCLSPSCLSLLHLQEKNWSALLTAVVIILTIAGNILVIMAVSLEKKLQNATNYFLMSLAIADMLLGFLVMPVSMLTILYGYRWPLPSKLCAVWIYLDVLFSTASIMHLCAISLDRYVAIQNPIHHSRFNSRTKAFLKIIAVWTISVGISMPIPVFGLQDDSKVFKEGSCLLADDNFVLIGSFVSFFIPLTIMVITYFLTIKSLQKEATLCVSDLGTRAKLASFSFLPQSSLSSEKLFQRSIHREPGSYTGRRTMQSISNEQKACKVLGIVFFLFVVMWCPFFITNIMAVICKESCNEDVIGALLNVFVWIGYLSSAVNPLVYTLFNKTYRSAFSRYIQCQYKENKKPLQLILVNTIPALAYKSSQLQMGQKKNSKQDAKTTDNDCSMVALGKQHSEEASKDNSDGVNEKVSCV
In short: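 Antagonist-mode intracellular calcium assay: DOI (4 nM) added after 5 min compound pre-incubation at room temperature to dye-loaded HTR2A-CHO cells. Fluorescence followed for 3 min, sampled every second.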

[13] = target: 5-hydroxytryptamine receptor 2A (Homo sapiens) (UniProt P28223); test: 5-hydroxytryptamine receptor 2A (HTR2A) small molecule agonists, cell-based qHTS assay (AID 1963587); further: nearly all actives have a fitted effect of over 30% in size
In short: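 HTR2A-CHO cells, plated 18 h at 37 C/5% CO2, dye-loaded 1 h at 37 C; compounds in DMSO added by pin tool (agonist mode). Intracellular calcium flux read as kinetic fluorescence on FDSS over 2 min at 1 s intervals.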

[14] = target: Muscarinic acetylcholine receptor M1 (Homo sapiens) (UniProt P11229); test: Cholinergic receptor muscarinic 1 (CHRM1) small molecule agonists, cell-based qHTS assay (AID 1963589); further: nearly all actives have a fitted effect of over 35% in size
Sequence of Muscarinic acetylcholine receptor M1 (Homo sapiens) (P11229 whole entry, looked up): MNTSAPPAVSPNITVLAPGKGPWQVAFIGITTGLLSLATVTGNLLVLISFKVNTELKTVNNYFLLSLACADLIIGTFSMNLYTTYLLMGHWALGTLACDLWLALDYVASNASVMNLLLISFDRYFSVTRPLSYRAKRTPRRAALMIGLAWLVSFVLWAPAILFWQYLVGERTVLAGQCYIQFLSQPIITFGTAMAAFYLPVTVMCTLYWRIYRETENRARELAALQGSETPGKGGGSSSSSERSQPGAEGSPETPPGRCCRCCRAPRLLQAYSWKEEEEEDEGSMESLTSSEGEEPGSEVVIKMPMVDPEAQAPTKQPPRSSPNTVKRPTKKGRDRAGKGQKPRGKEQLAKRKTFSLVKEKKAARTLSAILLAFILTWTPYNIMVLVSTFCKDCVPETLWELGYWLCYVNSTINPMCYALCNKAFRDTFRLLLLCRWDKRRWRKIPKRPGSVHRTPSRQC
In short: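 Human M1 in stable CHO line; 18 h plating, 1 h dye load 37 C; cpd added (agonist mode); Ca2+ fluorescence kinetic read, 1 s intervals; 15 conc, 3 runs.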

[15] = cAMP Responsive Elements (CRE) small molecule agonists, cell-based qHTS assay (AID 1963590)
In short: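 HEK 293T CRE-bla, 2,000 cells/well, 18 h preincubation 37 C/5% CO2; cpds (DMSO) pinned, 3 h; LiveBLAzer B/G FRET substrate, 2 h RT.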

[16] = cAMP Responsive Elements (CRE) small molecule antagonists, cell-based qHTS assay (AID 1963591; active means well fitted inhibition curve with a large enough effect in the signal ratio in the repeat runs, not every such curve was filed as active; the % refers to the signal ratio)
In short: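 Beta-lactamase reporter read by FRET substrate (LiveBLAzer B/G) after 2 h at room temperature. CRE-bla HEK293T cells had received compound plus 0.25 uM (final) NKH477 for 3 h at 37 °C.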

[17] = target: Beta-2 adrenergic receptor (Homo sapiens) (UniProt P07550); test: Adrenergic beta2 receptor (ADRB2) small molecule antagonists, cell-based qHTS assay (AID 1963592); further: series mostly up to about 92 µM; nearly all actives have a fitted effect of over 50% in size
Sequence of Beta-2 adrenergic receptor (Homo sapiens) (P07550 whole entry, looked up): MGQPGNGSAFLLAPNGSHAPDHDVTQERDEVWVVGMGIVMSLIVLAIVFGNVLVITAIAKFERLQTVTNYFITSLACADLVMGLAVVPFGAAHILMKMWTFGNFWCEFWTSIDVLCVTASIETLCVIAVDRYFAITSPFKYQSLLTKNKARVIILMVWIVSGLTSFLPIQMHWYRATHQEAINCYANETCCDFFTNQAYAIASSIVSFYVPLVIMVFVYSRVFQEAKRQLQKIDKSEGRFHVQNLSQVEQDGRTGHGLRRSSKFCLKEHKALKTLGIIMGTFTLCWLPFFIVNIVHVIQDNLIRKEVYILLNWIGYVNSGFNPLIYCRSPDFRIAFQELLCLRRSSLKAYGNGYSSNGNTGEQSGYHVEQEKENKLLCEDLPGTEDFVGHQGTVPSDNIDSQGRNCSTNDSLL
In short: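 Cells (CHO, stable ADRB2 overexpression) incubated 18-20hr at 37C; compounds added from DMSO; agonist mix (1nM isoproterenol, 100uM IBMX, 25uM Ro-20-1724) added; 0.5hr RT; d2-cAMP and anti-cAMP-cryptate added; 1hr RT; 665/615 nm read.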

[18] = target: Beta-2 adrenergic receptor (Homo sapiens) (UniProt P07550); test: Adrenergic beta2 receptor (ADRB2) small molecule agonists, cell-based qHTS assay (AID 1963593);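 further: CHO cells stably overexpressing human ADRB2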
In short: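 CHO cells stably over-expressing ADRB2 were plated overnight at 37C, then dosed with compounds plus a stimulation mix containing 100uM IBMX and 25uM Ro-20-1724 for 0.5hr at room temperature. cAMP was measured by HTRF competition, 1hr.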

[19] = target: D(2) dopamine receptor (Homo sapiens) (UniProt P14416); test: Dopamine D2 receptor (DRD2) small molecule agonists, cell-based qHTS assay (AID 1963594); further: nearly all actives have a fitted effect of over 35% in size
Sequence of D(2) dopamine receptor (Homo sapiens) (P14416 whole entry, looked up): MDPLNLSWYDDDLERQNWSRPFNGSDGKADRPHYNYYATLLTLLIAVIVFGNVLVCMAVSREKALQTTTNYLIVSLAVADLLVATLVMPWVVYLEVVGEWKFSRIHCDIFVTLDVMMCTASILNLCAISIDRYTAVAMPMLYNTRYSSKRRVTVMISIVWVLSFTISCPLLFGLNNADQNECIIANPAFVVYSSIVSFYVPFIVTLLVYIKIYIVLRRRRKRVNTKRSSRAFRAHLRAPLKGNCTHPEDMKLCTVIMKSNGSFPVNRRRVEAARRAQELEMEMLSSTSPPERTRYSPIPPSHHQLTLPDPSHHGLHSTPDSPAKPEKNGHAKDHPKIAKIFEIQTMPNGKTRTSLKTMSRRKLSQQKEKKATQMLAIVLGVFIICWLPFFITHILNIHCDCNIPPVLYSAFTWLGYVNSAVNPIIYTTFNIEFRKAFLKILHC
In short: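 HEK293 cells stably expressing DRD2 were cultured 24 h at 37 C, then given Ro20-1724 (0.1 mM final) and compounds for 10 min at room temperature. NKH477 (200nM) was then added for 30 min. cAMP was read by HTRF.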

[20] = target: D(2) dopamine receptor (Homo sapiens) (UniProt P14416); test: Dopamine D2 receptor (DRD2) small molecule antagonists, cell-based qHTS assay (AID 1963595; active means well fitted inhibition curve with a large enough effect in the signal ratio in the repeat runs, with a control signal flat; the % refers to the signal ratio)
In short: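 DRD2-HEK293; 0.1 mM Ro20-1724; cpd 10 min RT; NKH477 200 nM + quinpirole 12 nM, 30 min RT; HTRF cAMP (cAMP-d2/anti-cAMP cryptate), 665/620 nm ratio after 1 h.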

Compound | Potency [1] | Potency [2] | Potency [3] | Potency [4] | Potency [5] | Potency [6] | Potency [7] | Potency [8] | Potency [9] | Potency [10] | Potency [11] | Potency [12] | Potency [13] | Potency [14] | Potency [15] | Potency [16] | Potency [17] | Potency [18] | Potency [19] | Potency [20]
C=CC(C)(CCC=C(C)C)OC(C)=O (stereo not drawn) | inactive | inactive | inactive | inactive | inactive | inactive | inactive | inactive | inactive | inactive | inactive | inactive | inactive | inactive | inactive | inactive | inactive | inactive | inactive | inactive
c1ccc2cc3c(ccc4ccccc43)cc2c1 | inactive | 9.72 µM (active) and 9.69 µM (active) | inactive | inactive | inactive | inactive | inactive | inactive | inactive | inactive | inactive | inactive | – | inactive | inactive | inactive | inactive | inactive | – | inactive
O=C(O)CCCC(=O)O | inactive | inactive | inactive | inactive | inactive | inactive | inactive | inactive | inactive | inactive | inactive | inactive | inactive | inactive | inactive | inactive | inactive | inactive | inactive | inactive
CCCCC(CC)COC(=O)C(C#N)=C(c1ccccc1)c1ccccc1 (stereo not drawn) | inactive | inactive | inactive | inactive | inactive | inactive | inactive | inactive | inactive | inactive | inactive | inactive | inactive | inactive | inactive | inactive | inactive | inactive | inactive | inactive
CCCCNC(N)=O | inactive | inactive | inactive | inactive | inactive | inactive | inactive | inactive | inactive | inactive | inactive | inactive | inactive | – | inactive | inactive | inactive | inactive | inactive | inactive
O=c1c(O)c(-c2ccc(O)cc2)oc2cc(O)cc(O)c12 | inactive | 17.2 µM (active) and inactive | inactive | inactive | inactive | inactive | inactive | inactive | inactive | inactive | inactive | inactive | inactive | inactive | – | – | inactive | – | inactive | inactive
Cc1cc(=O)[nH]c(=S)[nH]1 | inactive | inactive | inactive | inactive | inactive | inactive | inactive | inactive | inactive | inactive | inactive | inactive | inactive | inactive | inactive | – | inactive | inactive | inactive | inactive
